Laboratory results reported in PubChem BioAssay AID371 (SRMLSC, 2006).
The whole screen tested about 3,300 compounds, of which about 280 (8.5%) were called active.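 The calls were made as follows: active = mean growth inhibition over the two runs of 50% or more; inactive = mean growth inhibition under 50%.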 This excerpt belongs to a sample that is enriched for actives.

Assay: A549 NSCLC cell proliferation inhibitors – ATP luminescence, human non-small cell lung line, primary screen (AID 371);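 also: compound exposure lasted 72 h before the ATP read; 0% = untreated cell signal and 100% = no luminescence left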
Conditions: at 10 µM, stronger effect = higher value

Growth inhibition, inactive:
c1ccc(-c2nn3c(C4CCCCC4)nnc3s2)cc1 5.6%, CSc1nnc2n(C3CCCCC3)c(=O)c3c4c(sc3n12)CCCC4 6.35%, COc1cccc(-c2nc(N3CCCCC3)c3ccccc3n2)c1O 49.3%, COc1cccc(-c2nnc3sc(-c4ccco4)nn23)c1 11.9%, CC1(C)CC(=O)C(C=N)=C(O)C1 1.41%, CCCSc1nnc(NC(=O)Nc2ccccc2)s1 45.3%, CC(=O)N1CCN(c2nc(CC(C)C)c3c(c2C#N)CCC3)CC1 22.1%, C[C@]12CC[C@@H]3c4ccc(OS(=O)(=O)O)cc4CC[C@H]3[C@@H]1CCC2=O -4%, N#CC(C#N)C(c1ccsc1)c1c(-c2ccccc2)[nH][nH]c1=O (configuration not stated) 7.27%, CCOC(=O)CSc1nc(C)c(C(C)=O)cc1C#N 7.6%, COC(=O)C(NC(C)=O)(Nc1ccc(Br)cc1)C(=O)OC 36.9%, COc1ccc(CCNc2oc(COc3ccccc3)nc2C#N)cc1 31.8%, Cc1nc(NS(=O)(=O)c2ccccc2)sc1NC(=O)OC(C)C 3.58%, Cn1c(=O)c2c(nc(NCc3ccc4c(c3)OCO4)n2Cc2ccccc2F)n(C)c1=O 43.4%, Cn1nnnc1-c1cc(Br)ccc1NC(=O)c1ccccc1 10.8%, COC(=O)CSc1ncnc2c1sc1nc(-c3ccco3)c3c(c12)CC(C)(C)OC3 4.18%, CCn1c(SCC(=O)Nc2ccccc2C(=O)OC)nnc1-c1ccc(N)cc1 -4.2%, Cc1ccc(NC(=O)CSC2=C(C#N)C(c3ccco3)C3=C(CCCC3=O)N2)cc1 (configuration not stated) 31.5%, CC(C)(C)C1=Nn2c(nnc2-c2ccco2)SC1 2.63%, COc1ccc(C2/C(=C(/O)c3cnn(-c4ccccc4)c3C)C(=O)C(=O)N2CCN(C)C)cc1OC (configuration not stated) 7.72%, CS(=O)(=O)c1ccc2nc(NC(NC(=O)c3ccco3)(C(F)(F)F)C(F)(F)F)sc2c1 29.9%, Cc1sc(-n2c(C)cc(/C=N/n3cnnc3)c2C)c(C#N)c1C 19.6%, Cc1ccc(C(=O)C2=C(O)C(=O)N(c3ncccn3)C2c2cccc(Cl)c2)o1 (configuration not stated) -5.18%, C=CCc1cccc(/C=N/c2ncn[nH]2)c1O 0.97%, CCOC(=O)c1[nH]c2cc3c(cc2c1NC(=O)CN1CC(C)CC(C)C1)OCO3 (configuration not stated) 6.05%, CCCCSc1nc(O)c(C2OC(=O)c3c2ccc(OC)c3OC)c(=O)n1C (configuration not stated) 4.34%, COCCNC(=O)c1c(N)n(/N=C/c2cccs2)c2nc3ccccc3nc12 6.53%, COc1ccc(Cn2c(=O)c3c(nc(NCCO)n3C)n(C)c2=O)cc1 3.12%, CCCCOc1ccc(C(=O)NCC(=O)NCC(=O)OCC)cc1 40.7%, COCCNc1oc(-c2ccc(F)cc2)nc1C#N 2.78%, Clc1cccc(-c2nn3c(COc4ccccc4)nnc3s2)c1 -1.72%, O=C1C2ON(c3ccccc3)C(c3ccncc3)C2C(=O)N1c1ccc(Br)cc1 (configuration not stated) -9.58%, Cc1ccc(-n2ncc3c(N4CCC(C(N)=O)CC4)ncnc32)c(C)c1 7.75%, O=C(CC(c1ccc(F)cc1)c1ccco1)N1CCCC1 (configuration not stated) 7.48%, CCCCCC(=O)N1CC2(CC)CN(C(=O)CCCCC)CC(CC)(C1)C2=O 14.3%, O=C(O)C1CSC(CCc2ccccc2)N1 (configuration not stated) 5.85%, CCCSc1nc(O)c(C2OC(=O)c3c2ccc(OC)c3OC)c(=O)n1C (configuration not stated) 3.43%, COC(=O)c1cc(S(=O)(=O)N2CCOCC2)c(N2CCOCC2)cc1N1CCOCC1 8.19%, COc1cc(-c2nn3c(-c4cccnc4)nnc3s2)cc(OC)c1OC 14%, N#Cc1c(N2CCCCC2)nc(N2CCCCC2)c2c1CCN(Cc1ccccc1)C2 19.3%, COC(=O)/C(C#N)=C1/SC=C(C)N1c1ccccc1 4.54%, COc1cccc(/C(O)=C2/C(=O)C(=O)N(CCCN(C)C)C2c2cccc(Cl)c2)c1 (configuration not stated) -2.1%, CC(NC(=O)OCc1ccccc1)C(=O)OCN1C(=O)c2ccccc2C1=O (configuration not stated) 2.01%, CCCCCCCC(=O)OCC(=O)[C@@]1(O)CC[C@H]2[C@@H]3CCC4=CC(=O)CC[C@]4(C)[C@H]3[C@@H](O)C[C@@]21C 26.8%, O=C(O)C1CCCCN1S(=O)(=O)c1cccc2nsnc12 (configuration not stated) -0.55%, COCCc1ccc(OCC(O)CNC(C)C)cc1 (configuration not stated) 1.47%, C=CCN(C(=O)CCC(=O)O)C1CC(=O)N(c2ccc(OCCC)cc2)C1=O (configuration not stated) 34.7%, O=S(=O)(c1ccccc1)N1CCC(N2CCN(c3ccccc3)CC2)CC1 4.82%, COc1cccc(OCCN2CCN(c3ncnc4c3cnn4-c3ccccc3)CC2)c1 46.7%, OCCNC1=NCCN1 -1.49%, COc1ccc(C2=Nn3c(nnc3-c3ccccn3)SC2)cc1OC 3.8%, CCN1CCc2c(C#N)c(N3CCOCC3)nc(NCCO)c2C1 6.84%, Cc1ccc(N(CC(=O)O)C2SC(=O)NC2=O)cc1 (configuration not stated) -7.76%, CCN(CC)CCn1c(O)c(N=O)c2ccccc21 2.91%, N/C(CCCN1CCCCC1)=N/O -8.24%, CC1(C)Cc2ccccc2-c2c1c(=O)n(-c1ccccc1)c1nnnn21 3.31%, COc1ccccc1C(CC(=O)Nc1nccs1)c1ccco1 (configuration not stated) 11.7%, N#Cc1c(N)n(CCOC(=O)c2cccc(Br)c2)c2nc3ccccc3nc12 3.2%, O=C(NCc1ccco1)c1ccc(=O)[nH]n1 -4.07%, COc1ccc(Nc2nnc(C)c3ccccc23)cc1C(N)=O -0.95%, O=C(O)C1CC=CCC1C(=O)N1CCN(c2nc(-c3ccccc3)c3ccccc3n2)CC1 (configuration not stated) 25.7%, O=C(c1cccc(Cl)c1)N1CCN(C(=O)c2ccccc2F)CC1 0.26%, CCOC(=O)c1[nH]c2ccc(OC)cc2c1C 12.4%, CC(C)COc1ccc(C(=O)NC(CC(C)C)C(=O)O)cc1 (configuration not stated) -8.3%, O=c1[nH]c(CN2CCCCC2)nc2c1C1(CCCCC1)Cc1ccccc1-2 -4.24%, COc1ccc(Cn2c(N)c(C#N)c3nc4ccccc4nc32)cc1OC 11.7%, CCCCNC(=O)c1c(N)n(/N=C/c2cccnc2)c2nc3ccccc3nc12 5.46%, N#Cc1ccc(-c2ccco2)nc1SCC(=O)c1ccc(Cl)cc1 36.8%, CCCCOc1ccc(-c2nnc(N)s2)cc1 21.4%, CSc1nc(N)nc(SCC(=O)OC(C)C)c1C#N 17%, CC1(C)Cc2c(c(-c3ccco3)[nH]c(=O)c2C#N)CS1 0.57%, CC1(C)Cc2c(sc3ncn4nnnc4c23)CO1 0.79%, Fc1ccccc1-c1nc(NCCCN2CCOCC2)c2ccccc2n1 4.04%, CC1(C(=O)CSc2nc3ccccc3s2)CCC(=O)O1 (configuration not stated) 3.38%, Cc1cc(N2C(=O)C(=O)/C(=C(/O)c3ccc(F)cc3)C2c2ccc(F)cc2)no1 (configuration not stated) 9.16%, CC(=O)Oc1ccccc1C1OC(=O)c2ccccc2N1C(C)=O (configuration not stated) 4.51%, Cc1cc2c(c(=O)o1)C(Cc1ccccc1)C(C#N)=C(N)O2 (configuration not stated) -0.57%, Clc1ccc(-n2ncc3c(NCc4cccs4)ncnc32)cc1 20.6%

Growth inhibition, active:
C=CCOC(=O)C1=C(C)NC(SCC(=O)Nc2ccc(C)c(Cl)c2)=C(C#N)C1c1ccco1 (configuration not stated) 84.2%, COC(=O)c1[nH]c2cc(OC)ccc2c1NC(=O)CN1CCN(c2cccc(C)c2)C(C)C1 (configuration not stated) 68%, Cn1c(NCC(O)c2ccccc2)nc2c1c(=O)n(Cc1ccc(Cl)cc1)c(=O)n2C (configuration not stated) 71.7%, Fc1ccc2[nH]c3c(N4CCN(Cc5ccc6c(c5)OCO6)CC4)ncnc3c2c1 83.3%, COc1ccc(CCn2c(=N)c(C(=O)NCc3ccco3)cc3c(=O)n4ccccc4nc32)cc1 61.2%, CCOC(=O)c1c(C(F)(F)C(F)(F)C(F)(F)C(F)(F)F)n[nH]c1C 91.1%, Cc1cccc(OCCN2CSC(=S)N(C)C2)c1 51.6%, CCOC(=O)c1c(CN2CCN(C)CC2)n(C)c2cc(Br)c(OC)cc12 89.8%, CN(C)CCCN1c2ccccc2Sc2ccc(C(F)(F)F)cc21 90.7%, Cc1ccc2[nH]c3c(N4CCCCCC4)ncnc3c2c1 72.1%, O=c1[nH]c(-c2ccccn2)nc2ccccc12 57.6%, N#CC1=C(N)NC(SCc2ccc(Cl)cc2)=C(C#N)C12CCCCC2 91%, CN(Cc1ccccc1)c1ncnc2ccc(Br)cc12 55.5%, CCc1oc2ccccc2c1C(=O)c1cc(Br)c(O)c(Br)c1 67.4%, Cc1ccccc1N1C(=O)CC(Sc2nnc(-c3ccccc3)o2)C1=O (configuration not stated) 56.6%, CCOC(=O)c1c(CN2CCN(CCO)CC2)n(C)c2cc(Br)c(OC)cc12 84.4%, COc1cccc(-c2nc(N3CCCCC3C)c3ccccc3n2)c1O (configuration not stated) 61.7%, N#CC1=C(SCC(=O)c2ccc(Br)cc2)NC2=C(C(=O)CCC2)C1c1ccco1 (configuration not stated) 77.8%, Cc1cccc(C)c1OCC(=O)Nc1cccc(-c2nnc(-c3ccccc3)o2)c1 53%
